Experimental data taken from the supplement of paper PMC10849652.
Targets with a hit are over-represented here; the source holds about 7,900 in all. About 0.6% of all pairs of compound and target were hits. Values without a mark were called inactive.

Each target was assayed with C=CC(=O)N1CCC[C@@H](n2nc(-c3ccc(Oc4ccccc4)cc3)c3c(N)ncnc32)C1 [ibrutinib] (assay: log2 fold change, soluble protein after heating vs DMSO (PISA); higher = thermal stabilisation; K562 cells, 10 uM, 30 min; active = over 0.2 and 3.5 SD of the protein, either way, in both replicates (recomputed)).
How it was run: (§1)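 Soluble protein was quantified by TMTpro 16plex LC-MS/MS after channel sums were equalised. It was obtained as the supernatant after 21,000xg for 90 min from pooled aliquots of K562 cells (2×10^6 cells/mL, 10 μM compound, 30 min) heated for 3 min across 48°C-58°C and extracted in PBS with 0.5% NP-40 at 4°C. Thermal stability values are relative to control samples and come from duplicates. They are given as log2 fold changes.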

Sequence of UniProt Q8TCG2 (Q8TCG2 whole entry, looked up): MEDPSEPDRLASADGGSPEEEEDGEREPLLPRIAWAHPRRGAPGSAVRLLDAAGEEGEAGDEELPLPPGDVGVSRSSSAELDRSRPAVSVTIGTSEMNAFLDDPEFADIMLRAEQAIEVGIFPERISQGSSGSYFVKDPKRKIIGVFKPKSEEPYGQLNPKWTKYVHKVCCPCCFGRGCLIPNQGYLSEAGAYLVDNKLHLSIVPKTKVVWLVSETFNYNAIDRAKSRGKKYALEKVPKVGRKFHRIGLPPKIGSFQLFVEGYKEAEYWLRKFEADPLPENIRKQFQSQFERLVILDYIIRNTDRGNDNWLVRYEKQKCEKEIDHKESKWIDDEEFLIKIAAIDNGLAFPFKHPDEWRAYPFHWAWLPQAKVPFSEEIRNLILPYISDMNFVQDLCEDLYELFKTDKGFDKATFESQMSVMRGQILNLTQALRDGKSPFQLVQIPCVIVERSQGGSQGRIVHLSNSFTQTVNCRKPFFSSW
Sequence of UniProt Q7Z3K3 (Q7Z3K3 whole entry, looked up): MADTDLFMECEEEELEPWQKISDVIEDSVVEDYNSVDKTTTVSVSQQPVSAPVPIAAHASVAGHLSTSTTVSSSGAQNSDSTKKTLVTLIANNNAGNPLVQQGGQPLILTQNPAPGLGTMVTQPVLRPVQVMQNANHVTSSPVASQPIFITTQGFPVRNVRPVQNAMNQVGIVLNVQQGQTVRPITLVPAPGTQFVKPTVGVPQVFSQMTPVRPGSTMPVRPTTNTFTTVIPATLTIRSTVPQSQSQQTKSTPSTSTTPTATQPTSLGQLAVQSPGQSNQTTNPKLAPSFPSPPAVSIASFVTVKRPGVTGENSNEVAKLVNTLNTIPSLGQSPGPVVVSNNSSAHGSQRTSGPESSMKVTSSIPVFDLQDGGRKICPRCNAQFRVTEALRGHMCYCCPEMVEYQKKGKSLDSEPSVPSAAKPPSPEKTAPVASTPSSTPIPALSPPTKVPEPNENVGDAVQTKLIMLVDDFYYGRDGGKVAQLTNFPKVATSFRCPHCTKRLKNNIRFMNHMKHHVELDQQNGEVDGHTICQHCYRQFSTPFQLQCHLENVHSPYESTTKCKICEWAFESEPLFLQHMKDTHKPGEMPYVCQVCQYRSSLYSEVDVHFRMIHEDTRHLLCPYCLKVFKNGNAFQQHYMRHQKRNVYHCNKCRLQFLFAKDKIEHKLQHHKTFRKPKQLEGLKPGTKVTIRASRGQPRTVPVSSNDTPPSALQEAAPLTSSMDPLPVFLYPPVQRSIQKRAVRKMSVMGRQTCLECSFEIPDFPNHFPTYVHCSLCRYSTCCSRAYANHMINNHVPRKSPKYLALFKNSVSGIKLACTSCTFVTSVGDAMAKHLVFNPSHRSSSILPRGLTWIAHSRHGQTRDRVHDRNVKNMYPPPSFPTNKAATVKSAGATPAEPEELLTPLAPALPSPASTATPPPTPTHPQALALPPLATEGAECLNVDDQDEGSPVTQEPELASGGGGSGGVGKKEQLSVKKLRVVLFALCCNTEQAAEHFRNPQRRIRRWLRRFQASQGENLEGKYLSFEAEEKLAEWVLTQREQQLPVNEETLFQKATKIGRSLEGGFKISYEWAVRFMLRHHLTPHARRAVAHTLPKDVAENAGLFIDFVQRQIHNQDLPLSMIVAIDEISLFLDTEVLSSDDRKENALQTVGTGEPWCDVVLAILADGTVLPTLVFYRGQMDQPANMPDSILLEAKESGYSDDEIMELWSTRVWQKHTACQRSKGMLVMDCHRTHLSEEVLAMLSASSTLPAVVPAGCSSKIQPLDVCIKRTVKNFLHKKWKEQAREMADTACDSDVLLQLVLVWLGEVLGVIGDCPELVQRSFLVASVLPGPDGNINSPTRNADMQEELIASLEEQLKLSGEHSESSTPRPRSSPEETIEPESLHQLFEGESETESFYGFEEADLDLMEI
Sequence of UniProt P14618 (P14618 whole entry, looked up): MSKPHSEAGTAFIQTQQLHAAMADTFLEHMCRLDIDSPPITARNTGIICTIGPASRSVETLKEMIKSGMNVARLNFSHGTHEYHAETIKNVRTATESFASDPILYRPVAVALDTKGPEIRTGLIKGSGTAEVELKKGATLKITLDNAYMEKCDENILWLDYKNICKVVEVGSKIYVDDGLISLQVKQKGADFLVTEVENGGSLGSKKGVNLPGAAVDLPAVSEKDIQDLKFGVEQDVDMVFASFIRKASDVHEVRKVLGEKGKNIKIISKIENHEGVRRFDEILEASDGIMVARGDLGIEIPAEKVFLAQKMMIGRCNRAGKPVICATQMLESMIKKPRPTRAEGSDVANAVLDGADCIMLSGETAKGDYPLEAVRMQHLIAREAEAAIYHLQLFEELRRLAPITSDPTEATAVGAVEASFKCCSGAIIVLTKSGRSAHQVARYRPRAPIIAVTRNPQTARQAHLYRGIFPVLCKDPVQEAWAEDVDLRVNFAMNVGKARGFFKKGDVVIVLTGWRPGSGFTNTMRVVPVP
Sequence of UniProt P07205 (P07205 whole entry, looked up): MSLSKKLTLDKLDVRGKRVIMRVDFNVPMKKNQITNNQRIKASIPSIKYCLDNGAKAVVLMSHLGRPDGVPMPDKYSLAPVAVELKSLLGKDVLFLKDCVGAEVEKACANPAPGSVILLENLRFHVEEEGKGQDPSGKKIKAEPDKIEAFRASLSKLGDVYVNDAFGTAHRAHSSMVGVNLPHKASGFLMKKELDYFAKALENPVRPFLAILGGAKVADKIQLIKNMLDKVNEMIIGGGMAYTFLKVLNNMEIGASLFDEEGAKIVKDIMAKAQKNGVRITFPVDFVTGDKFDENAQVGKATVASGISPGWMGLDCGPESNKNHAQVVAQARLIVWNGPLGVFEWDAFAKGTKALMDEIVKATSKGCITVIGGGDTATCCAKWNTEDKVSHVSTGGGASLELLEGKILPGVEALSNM
Sequence of UniProt Q5JVF3 (Q5JVF3 whole entry, looked up): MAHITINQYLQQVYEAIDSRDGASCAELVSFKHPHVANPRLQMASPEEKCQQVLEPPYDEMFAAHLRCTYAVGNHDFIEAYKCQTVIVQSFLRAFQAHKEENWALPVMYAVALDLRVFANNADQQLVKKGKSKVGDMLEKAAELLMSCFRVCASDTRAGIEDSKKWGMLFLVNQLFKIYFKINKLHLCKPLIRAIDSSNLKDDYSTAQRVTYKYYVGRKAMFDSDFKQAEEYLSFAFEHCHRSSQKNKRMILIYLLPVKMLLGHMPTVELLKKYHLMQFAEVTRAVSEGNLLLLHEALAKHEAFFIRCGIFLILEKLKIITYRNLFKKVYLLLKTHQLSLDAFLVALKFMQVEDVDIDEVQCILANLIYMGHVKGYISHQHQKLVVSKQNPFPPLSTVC
Sequence of UniProt Q9UHX1 (Q9UHX1 whole entry, looked up): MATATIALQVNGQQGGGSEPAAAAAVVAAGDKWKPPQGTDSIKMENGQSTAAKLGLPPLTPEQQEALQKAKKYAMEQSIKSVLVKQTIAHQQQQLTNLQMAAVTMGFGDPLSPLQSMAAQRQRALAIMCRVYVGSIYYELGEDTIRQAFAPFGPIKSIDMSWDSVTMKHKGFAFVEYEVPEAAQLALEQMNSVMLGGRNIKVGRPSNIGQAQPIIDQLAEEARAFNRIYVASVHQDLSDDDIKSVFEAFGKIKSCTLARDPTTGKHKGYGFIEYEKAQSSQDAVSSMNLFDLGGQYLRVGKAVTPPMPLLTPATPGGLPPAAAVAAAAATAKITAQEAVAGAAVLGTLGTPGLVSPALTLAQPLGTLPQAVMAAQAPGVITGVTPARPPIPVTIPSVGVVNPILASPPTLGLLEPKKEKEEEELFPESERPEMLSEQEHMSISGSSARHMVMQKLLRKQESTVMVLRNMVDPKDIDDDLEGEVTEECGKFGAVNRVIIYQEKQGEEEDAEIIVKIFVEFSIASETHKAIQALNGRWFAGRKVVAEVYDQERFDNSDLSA
Sequence of UniProt O94806 (O94806 whole entry, looked up): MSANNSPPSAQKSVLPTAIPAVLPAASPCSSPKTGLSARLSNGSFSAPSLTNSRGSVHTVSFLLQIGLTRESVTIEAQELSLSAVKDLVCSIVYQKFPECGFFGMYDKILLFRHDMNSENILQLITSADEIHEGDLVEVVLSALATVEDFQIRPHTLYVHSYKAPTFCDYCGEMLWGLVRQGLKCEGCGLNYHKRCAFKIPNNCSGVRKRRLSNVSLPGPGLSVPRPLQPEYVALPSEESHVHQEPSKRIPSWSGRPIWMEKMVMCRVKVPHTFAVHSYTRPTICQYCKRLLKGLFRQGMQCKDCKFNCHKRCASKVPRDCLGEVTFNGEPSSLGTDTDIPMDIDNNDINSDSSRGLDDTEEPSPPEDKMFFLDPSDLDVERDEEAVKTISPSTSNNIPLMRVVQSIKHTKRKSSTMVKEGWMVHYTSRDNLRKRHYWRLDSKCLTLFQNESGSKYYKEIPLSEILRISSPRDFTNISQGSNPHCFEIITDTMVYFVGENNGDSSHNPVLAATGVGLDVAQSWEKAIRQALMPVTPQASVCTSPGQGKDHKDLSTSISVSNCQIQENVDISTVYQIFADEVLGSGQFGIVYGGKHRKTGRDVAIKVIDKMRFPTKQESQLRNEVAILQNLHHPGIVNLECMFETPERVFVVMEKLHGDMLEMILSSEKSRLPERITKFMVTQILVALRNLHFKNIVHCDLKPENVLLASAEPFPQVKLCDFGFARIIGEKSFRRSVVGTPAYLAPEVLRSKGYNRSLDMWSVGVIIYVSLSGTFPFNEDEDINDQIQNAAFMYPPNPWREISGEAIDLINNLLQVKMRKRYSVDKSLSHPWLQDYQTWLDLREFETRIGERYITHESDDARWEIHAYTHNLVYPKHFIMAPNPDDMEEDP
Sequence of UniProt P41247 (P41247 whole entry, looked up): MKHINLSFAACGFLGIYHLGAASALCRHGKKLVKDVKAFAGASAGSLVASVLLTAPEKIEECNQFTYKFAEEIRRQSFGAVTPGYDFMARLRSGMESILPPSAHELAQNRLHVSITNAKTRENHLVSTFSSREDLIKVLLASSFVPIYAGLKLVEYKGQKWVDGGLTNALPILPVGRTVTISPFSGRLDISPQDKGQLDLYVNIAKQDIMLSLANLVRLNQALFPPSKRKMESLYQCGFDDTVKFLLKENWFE

Row | Target | log2 fold change
1 | PCBP2 (UniProt F8VZX2) | 0.212
2 | PCNX1 (UniProt Q96RV3) | 0.008
3 | PHC3 isoform 7 (UniProt Q8NDX5) | -0.159
4 | PCF11 (UniProt O94913) | -0.255
5 | PPP2R5C isoform 2 (UniProt Q13362) | -0.038
6 | PTP4A3 (UniProt O75365) | 0.079
7 | PAN2 (UniProt Q504Q3) | -0.134
8 | PPP1R12C (UniProt Q9BZL4) | -0.024
9 | PPP2R5B (UniProt Q15173) | -0.083
10 | PCID2 (UniProt Q5JVF3) | -0.015
11 | PPP1R12B isoform 6 (UniProt O60237) | 0.075
12 | PSMC3 (UniProt E9PLG2) | -0.051
13 | PUF60 isoform 2 (UniProt Q9UHX1) | 0.035
14 | PGK2 (UniProt P07205) | -0.003
15 | PRKD3 (UniProt O94806) | 0.059
16 | PNPLA4 (UniProt P41247) | 0.012
17 | PLCXD1 (UniProt Q9NUJ7) | 0.021
18 | PRKD2 (UniProt M0R346) | -0.096
19 | PRKX (UniProt P51817) | -0.005
20 | PTK2B (UniProt Q14289) | -0.257
21 | PI4K2B (UniProt Q8TCG2) | -0.004
22 | PSMA3 (UniProt G3V4X5) | -0.065

What follows are targets tested with CC(=O)c1cnc2ccc(-c3cc(Cl)c(O)c(Cl)c3)nc2c1N[C@H]1CC[C@H](CN(C)C)CC1 in the same assay as above.
How it was run: as §1

Row | Target | log2 fold change
23 | PCF11 (UniProt O94913) | -0.093
24 | POGZ (UniProt Q7Z3K3) | -0.183
25 | PSMA3 (UniProt H0YJ03) | 0.052
26 | PPP2R5B (UniProt Q15173) | 0.165
27 | PEX5 isoform 4 (UniProt P50542) | -0.035
28 | PUM1 (UniProt Q14671) | -0.038
29 | PUF60 isoform 2 (UniProt Q9UHX1) | -0.329
30 | PGK2 (UniProt P07205) | 0.004
31 | PRKD3 (UniProt O94806) | -2.06 (active)
32 | PNPLA4 (UniProt P41247) | 0.005
33 | PSD3 (UniProt Q9NYI0) | -0.024
34 | PKM isoform 2 (UniProt P14618) | 0
35 | PRR14L (UniProt Q5THK1) | -0.104
36 | PTK2B (UniProt Q14289) | -0.018
37 | PI4K2B (UniProt Q8TCG2) | 0.042

The targets below were run with CC(C)(C)Cn1c(N)nc2ccc(-c3[nH]c(C(C)(C)C)nc3-c3ccc(F)cc3)nc21 [ralimetinib] in the same assay as above.
How it was run: as §1

Row | Target | log2 fold change
38 | PCBP2 (UniProt F8VZX2) | -0.004
39 | PCF11 (UniProt O94913) | -0.104
40 | PPP2R5C isoform 2 (UniProt Q13362) | 0.026
41 | POGZ (UniProt Q7Z3K3) | 0.083
42 | PPP1R12C (UniProt Q9BZL4) | -0.028
43 | PSMA3 (UniProt H0YJ03) | 0.14
44 | PTEN isoform 2 (UniProt P60484) | 0.062
45 | PMS2CL (UniProt Q68D20) | -0.21
46 | PCID2 (UniProt Q5JVF3) | 0.007
47 | POLB (UniProt P06746) | 0.14
48 | PEX5 isoform 4 (UniProt P50542) | 0.145
49 | PIAS4 (UniProt Q8N2W9) | -0.005
50 | PUF60 isoform 2 (UniProt Q9UHX1) | 0.25
51 | PGK2 (UniProt P07205) | -0.07
52 | PRKD3 (UniProt O94806) | -0.089
53 | PNPLA4 (UniProt P41247) | -0.022
54 | PSD3 (UniProt Q9NYI0) | -0.026
55 | PHRF1 (UniProt Q9P1Y6) | -0.144
56 | PLCXD1 (UniProt Q9NUJ7) | 0.113
57 | PKM isoform 2 (UniProt P14618) | 0.054
58 | PTK2B (UniProt Q14289) | 0.178
59 | PI4K2B (UniProt Q8TCG2) | -0.04
60 | PSMA3 (UniProt G3V4X5) | -0.114

These targets were tested with CC(C)(O)CC(=O)NCCn1ccc2ncnc(Nc3ccc(Oc4cccc(C(F)(F)F)c4)c(Cl)c3)c21 in the same assay as above.
How it was run: as §1

Row | Target | log2 fold change
61 | PCNX1 (UniProt Q96RV3) | 0.005
62 | PHC3 isoform 7 (UniProt Q8NDX5) | -0.25
63 | POGZ (UniProt Q7Z3K3) | -0.035
64 | PPP1R12C (UniProt Q9BZL4) | 0.045
65 | PMS2CL (UniProt Q68D20) | -0.042
66 | PCID2 (UniProt Q5JVF3) | 0.063
67 | POLB (UniProt P06746) | -0.222
68 | PEX5 isoform 4 (UniProt P50542) | 0.038
69 | PIAS4 (UniProt Q8N2W9) | -0.781 (active)
70 | PSMC3 (UniProt E9PLG2) | 0.167
71 | PGK2 (UniProt P07205) | 0.008
72 | PKM isoform 2 (UniProt P14618) | -0.561 (active)
73 | PRKD2 (UniProt M0R346) | -0.273
74 | PTK2B (UniProt Q14289) | -0.026
